Source: PMC5540273 (PLoS ONE, 2017)

Columns and labels:
Conditions in all cases: concentration: 1 μM, replicates: in singlicate; n = 1
EPHB6 = test system: EPHB6
ERBB2 = test system: ERBB2
ERBB3 = test system: ERBB3
ERBB4 = test system: ERBB4
ERK1 = test system: T1, ERK1
T1 construct: gene MAPK3

ERK2 = test system: T2, ERK2
T2 construct: gene MAPK1

ERK3 = test system: T3, ERK3
T3 construct: gene MAPK6

ERK4 = test system: T4, ERK4
T4 construct: gene MAPK4

ERK5 = test system: T5, ERK5
T5 construct: gene MAPK7

ERK8 = test system: T6, ERK8
T6 construct: gene MAPK15

ERN1 = test system: ERN1
FAK = test system: T7, FAK
T7 construct: gene PTK2

FER = test system: FER
FES = test system: FES
FGFR1 = test system: FGFR1
FGFR2 = test system: FGFR2
FGFR3 = test system: FGFR3
FGFR4 = test system: FGFR4
FGR = test system: FGR
FLT1 = test system: FLT1
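Note: KINOMEscan kinase panel screen.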

Compound | %Inh (EPHB6) [%] | %Inh (ERBB2) [%] | %Inh (ERBB3) [%] | %Inh (ERBB4) [%] | %Inh (ERK1) [%] | %Inh (ERK2) [%] | %Inh (ERK3) [%] | %Inh (ERK4) [%] | %Inh (ERK5) [%] | %Inh (ERK8) [%] | %Inh (ERN1) [%] | %Inh (FAK) [%] | %Inh (FER) [%] | %Inh (FES) [%] | %Inh (FGFR1) [%] | %Inh (FGFR2) [%] | %Inh (FGFR3) [%] | %Inh (FGFR4) [%] | %Inh (FGR) [%] | %Inh (FLT1) [%]
COCCNC(=O)c1ccc(-c2cc(C(=O)NC3CC3)cc(F)c2C)cc1 [GW868318] | 23 | 13 | 29 | 8 | 2 | 25 | 6 | 8 | 0 | 29 | 38 | 3 | 1 | 32 | 17 | 3 | 7 | 3 | 32 | 7
Cc1cccc(-c2nc(-c3ccc(S(C)(=O)=O)cc3)sc2-c2ccncc2)c1 | 46 | 4 | 9 | 0 | 6 | 29 | 6 | 0 | 2 | 0 | 0 | 4 | 14 | 37 | 26 | 1 | 0 | 0 | 45 | 0
NCC(NC(=O)c1cc(-c2cn[nH]c2)c(-c2ccnc3[nH]ccc23)s1)c1ccccc1.O=C(O)C(F)(F)F.O=C(O)C(F)(F)F (centres unmarked) [GSK1325775] | 12 | 32 | 0 | 10 | 0 | 0 | 20 | 9 | 0 | 51 | 29 | 57 | 0 | 0 | 20 | 0 | 0 | 0 | 0 | 0
COc1cc(Nc2nccc(N3CCC(NC(=O)c4cccc(NC(C)=O)c4)C3)n2)cc(OC)c1OC (centres unmarked) [GSK1379754] | 78 | 16 | 0 | 1 | 0 | 14 | 0 | 1 | 0 | 0 | 22 | 0 | 6 | 11 | 21 | 21 | 25 | 6 | 27 | 44
